Screens: PubChem BioAssay, National Center for Advancing Translational Sciences (NCATS)
HCV inhibitor: HCV inhibition; Huh7.5.1 HCVcc-Cre infection, luciferase reporter, 44 h; Potency, µM (series often up to 41.8 µM), without a hit: at the top dose activity change, negative = inhibition, usual class: inhibitors; hit rate 3.4% among 340,000; AID 651820; active = well fitted inhibition curve with a large enough effect; inconclusive = small, poorly fitted or top-dose-only effect, or another doubt; inactive = no such curve, though single readings can be large or run the other way; note: potency is the fitted concentration of half-maximal effect; % is set by controls: 0 for no effect and ±100 for the full control effect
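Reporter virus HCVcc-Cre (~0.5 moi) infects cells exposed to compound; seeding density 1,000 cells/well with 4 h settling beforehand. Luminescence, 15 sec read, taken 44 h post-infection following a 15 min RT substrate incubation.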
Marburg entry inh: blocks Marburg virus binding to or entry into cells; Potency, µM (top dose mostly 37.8 µM), for the others: top-dose activity change, negative = inhibition, hits mostly inhibitors; hit rate 1.8% among 300,000; Marburg virus pseudotyped entry inhibition, cell reporter; calls by dose curve; tested in HEK293 cells; note: potency is the fitted concentration of half-maximal effect; % is set by controls: 0 for no effect and ±100 for the full control effect
CHX counter: counter-screen for Shiga toxin inhibitors: cycloheximide protein synthesis inhibition; max response, %; hit rate 12% among 300,000; cell reporter, cycloheximide protein synthesis inhibition counterscreen; in the data active = max response mostly above about 13%, no sharp cut-off; inactive = mostly below about 14%; note: read at 38.3 µM for the half of the compounds with a filed dose; 0% is about no effect
LASV entry inh: blocks Lassa virus binding to or entry into cells; Lassa virus pseudotype entry inhibition, cell reporter; Potency, µM (titrated, usually from 37.9 µM), for inactives: top-dose activity change, negative = inhibition, hits mostly inhibitors; hit rate 1.2% among 300,000; AID 540256; calls by dose curve; tested in HEK293 cells; note: potency is the fitted concentration of half-maximal effect; % is set by controls: 0 for no effect and ±100 for the full control effect; nearly all actives have a fitted effect of over 50% in size
FMDV antiviral: antivirals against foot and mouth disease virus; FMDV antiviral cell-based qHTS; Potency, µM (series often up to 57.9 µM), for inactives: top-dose activity change, negative = inhibition, usual class: inhibitors; hit rate 1.2% among 410,000; calls by dose curve; tested in HEK293T cells; note: read-out not given here; potency is the fitted concentration of half-maximal effect; % is set by controls: 0 for no effect and ±100 for the full control effect; nearly all actives have a fitted effect of over 45% in size
Shiga toxin inh: blocks Shiga toxin action in Vero cells. Vero cells, Shiga toxin protein synthesis inhibition reporter. inhibition, % at 38.7 µM. hit rate 9.2% among 290,000. AID 2315; in the data active = inhibition mostly above about 28%, no sharp cut-off; inactive = mostly below about 43%; note: 0% is about no effect
The depositor's hits bear a star; u = inconclusive; x = no result given; [ ] = another dose, or the depositor's remark. A selection: hits, their analogues and other compounds. The true share with any hit is near 13%.

SMILES	HCV inhibitor	Marburg entry inh	CHX counter	LASV entry inh	FMDV antiviral	Shiga toxin inh
Cc1ccccc1C(=O)Nc1nnc(S(=O)(=O)N2c3ccccc3CC2C)s1 (stereo not given)	x	x	x	-2%[46.1 µM]	-16%	x
Cc1cc(CNC(=O)C2CCC(=O)N(CCc3cccc(F)c3)C2)on1 (stereo not given)	7%	x	-1	x	-5%	6
CS(=O)(=O)N1CCC(C(=O)N2CCN(c3ccccc3F)CC2)CC1	-3%	8%[46.1 µM]	6	u	-15%	-3
CCC(C)N(C)Cc1cccc(C2(O)CCN(S(=O)(=O)c3ccc(F)c(C)c3)CC2)c1 (stereo not given)	u	u	-4	u	u	-18
COc1cc(Cl)cc2c1Sc1ccccc1/C2=C/CCN(C)C	4.5µM*	u	-2	u	-15%	1
Nc1c(C(=O)c2ccccc2)oc2ccc(Br)cc12	-17%	24%	28*	18%	64%	83*
O=S(=O)(NC1CCCCC1N1CCN(c2ccc(F)cc2)CC1)c1ccc(Cl)cc1 (stereo not given)	-9%	x	9	x	-25%	32
CN(CC(=O)Nc1ccccc1Cl)C(=O)COC(=O)C1CC1	11%	-7%	x	-2%	-3%	x
O=c1[nH]c(=S)[nH]c(O)c1/C=C1/C=c2ccccc2=N1	u	u	0	u	25µM*	-5
O=C(N/N=C/c1ccc(OC(=O)c2ccc(Br)cc2)cc1)c1ccncc1	18%	20%[46.1 µM]	4	-10%	26%	-2
COC(=O)c1ccc(Cn2c(C)c(C(=O)NCc3ccco3)sc2=O)o1	x	x	x	x	-16%	x
COc1ccc(-c2noc(CNC(=O)c3ccc4c(c3)OCO4)n2)cc1OC	u	3%	-4	-13%	-7%	19
COc1ccc(S(=O)(=O)N2CCC(C(=O)NCCC(=O)Nc3nccs3)CC2)cc1	3%	x	-5	x	u	-9
CCCS(=O)(=O)N1CCC(C(=O)NCc2ccccc2Cl)CC1	16%	15%	17*	1%	27%	22
Cn1cc(C(=O)c2ccc(Cl)cc2Cl)cc1C(=O)N/N=C(\N)COc1ccc(Cl)cc1Cl	13µM*	u	-2	u	u	-2
CCOc1cc(N2CCOCC2)c(OCC)cc1NC(=O)c1cc(-c2ccco2)nc2ccccc12	-27%	16µM*	-1	u	x	10
Clc1cccc(Cl)c1-c1noc(-c2ccno2)n1	12%	x	4	x	-10%	-12
O=C(NNC(=S)Nc1ccc(F)cc1F)c1ccco1	13%	x	33*	x	0%	27
CN1CCc2c(sc(/N=C/c3cccs3)c2C(N)=O)C1	-23%	0%	16	2%	43%	29
Cc1cc(=O)[nH]c(NN=Cc2c(Cl)cccc2Cl)n1	14%	21%	x	17%	-23%	x
COc1ccccc1/C=C/C(=O)N1CCc2cc(OC)c(OC)cc2C1C (stereo not given)	22µM*	u	-2	u	-7%	-15
CCn1c(O)c(/C=C2\C=NN=C2c2ccccc2)sc1=S	u	-10%	-2	u	-11%	-11
O=C(CCCc1ccccc1)NCCN1CCOCC1	20%	24%	-3	2%	16%	-1
Cc1ccc(OCCn2nnc3ccccc32)cc1C	-2%	u	45*	u	16%	48*
COc1ccc(-n2nnnc2SCC(=O)N2CCCc3ccccc32)cc1OC	-22%	-13%	-2	-4%	-27%	-24
SMILES	HCV inhibitor	Marburg entry inh	CHX counter	LASV entry inh	FMDV antiviral	Shiga toxin inh
CCc1ccc(OCCNC(=O)c2cccs2)cc1	1%	14%	41*	14%	11%	53*
Cc1cc2oc(C(=O)NCc3ccc(S(N)(=O)=O)cc3)c(C)c2cc1C	-10%	x	8	x	-19%	-14
CC(=O)c1c(C)[nH]c(C(=O)OCC(=O)N2CCCC2=O)c1C	7%	9%	x	10%	28%	x
O=C(Nc1ccc(N2CCN(C(=O)c3ccccc3F)CC2)cc1)c1cncc(Br)c1	u	u	3	u	32µM*	-21
CC(Sc1nnc2c(n1)[nH]c1ccccc12)C(=O)NC1CCCCC1 (stereo not given)	5.6µM*	4.5µM*	-3	u	u	2
COC(C[C@@H]1O[C@H]1[C@H](O)COCc1ccccc1)OC	11%	x	-3	x	-9%	2
CSc1nsc(SC)c1NC(=O)OCc1ccccc1	-15%	16%	22*	-8%	17%	45
COC(=O)c1c(NC(=O)CN2CCN(c3ccccc3OC)CC2)c2c(C)cccc2n1C	x	3%	-2	x	x	-6
Cc1ccc(-c2ccc(CCC(=O)O)n2-c2cccc(C(=O)O)c2)cc1	19%	x	71*	x	9%	152*
COc1cc(CNC(C)c2ccccc2)cc(Br)c1OCc1ccccc1 (stereo not given)	u	7.9µM*	-4	u	0%	-14
Cc1cc(C)cc(N2CCn3c2nc2c3c(=O)n(C/C=C/c3ccccc3)c(=O)n2C)c1	x	x	x	7%[46.1 µM]	-10%	x
O=[N+]([O-])c1nn(-c2ccc(Cl)cc2)n(O)c1=NCc1ccccc1Cl	-11%	1%[46.1 µM]	35*	-16%[46.1 µM]	19%	74*
O=[N+]([O-])c1cccc(C2NCC(c3ccccc3Cl)c3c2[nH]c2ccccc32)c1 (stereo not given)	-6%	u	1	14µM*	0%	-5
COc1cc(OC)cc(C(=O)NNC(=O)c2ccccn2)c1	u	u	15	u	-7%	-5
O=C(Nc1ccc(-c2cnco2)cc1)c1ccccc1	-2%	13%[46.1 µM]	47*	19%[46.1 µM]	39%	93*
Cc1ccsc1/C=C(/C#N)C(=O)NCc1ccccc1	24%	-2%	12*	1%	37%	27
CC1CC(C)CN(C(=O)CNC(=O)c2ccc3ccccc3c2)C1 (stereo not given)	7%	x	18*	x	-1%	13
COc1ccc(N=c2cc(-c3ccc(OC)cc3)oc3ccccc23)cc1	u	-12%	0	u	-18%	10
Cn1cc(S(=O)(=O)c2cccc(Cl)c2)c(=O)c2cc(F)c(N3CCCCCC3)cc21	x	x	x	u	8%	x
CC(C)Cn1c(N)c(C(=O)COC(=O)c2cc(C(F)(F)F)nc3ccccc23)c(=O)n(C)c1=O	u	29%	-3	-14%	28µM*	-15
CCOC(=O)C1=C(C)C2C3C(=O)N(c4ccc(C)cc4C)C(=O)C3C1(C)C1C(=O)N(c3ccc(C)cc3C)C(=O)C21 (stereo not given)	2%	8%	-5	31%	-16%	-9
